# An excerpt weighted towards active compounds, which were near 3.4% of everything screened.
# KDM4E inh = qHTS Assay for Inhibitors of Human Jumonji Domain Containing 2E (JMJD2E); AID 2147, 2009; Lysine-specific demethylase 4E (Homo sapiens), B2RXH2; JMJD2E catalytic domain, FDH-coupled NADH fluorescence (FDH is formaldehyde dehydrogenase); Potency, µM (highest dose often 57.1 µM), for inactives: top-dose activity change, negative = inhibition, actives largely listed as inhibitors; actives 1.6% (n = 230,000); active means well fitted inhibition curve with a large enough effect, not every such curve was filed as active; inconclusive means small, poorly fitted or top-dose-only effect, or another doubt; inactive means no such curve, though single readings can be large or run the other way;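 further: 0% = wells with enzyme and -100% = buffer wells without enzyme; nearly all actives have a fitted effect of over 50% in size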
# Target sequence (B2RXH2 1-337 limits assumed): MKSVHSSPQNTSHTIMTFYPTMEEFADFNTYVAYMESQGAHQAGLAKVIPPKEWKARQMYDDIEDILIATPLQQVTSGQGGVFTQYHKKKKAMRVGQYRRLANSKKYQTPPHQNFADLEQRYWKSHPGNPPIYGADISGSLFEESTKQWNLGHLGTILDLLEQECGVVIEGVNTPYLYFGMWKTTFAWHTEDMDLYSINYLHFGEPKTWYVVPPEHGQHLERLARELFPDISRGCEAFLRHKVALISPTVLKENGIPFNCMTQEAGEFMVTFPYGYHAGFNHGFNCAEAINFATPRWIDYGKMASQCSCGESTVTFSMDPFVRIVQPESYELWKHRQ
# Tau fibril ThT = qHTS for Inhibitors of Tau Fibril Formation, Thioflavin T Binding; Microtubule-associated protein tau (Homo sapiens), P10636; recombinant tau K18 P301L, heparin-induced fibrillization, ThT fluorescence; Potency, µM (doses to about 57.4 µM), without a hit: at the top dose activity, negative = inhibition, hits mostly inhibitors; actives 2.1% (n = 270,000); AID 1460, 2008; further: nearly all actives have a fitted effect of over 55% in size
# Target sequence (P10636 561-689 P618L limits assumed): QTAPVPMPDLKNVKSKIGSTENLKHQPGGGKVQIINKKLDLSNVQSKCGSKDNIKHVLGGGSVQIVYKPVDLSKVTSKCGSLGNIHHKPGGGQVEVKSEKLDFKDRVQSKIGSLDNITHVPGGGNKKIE
#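 Recombinant human tau K18 fragment […] carrying P301L, 15 uM unlabeled plus 0.24 uM Alexa 594-labeled, was fibrillized with 20 uM heparin in 100 mM sodium acetate pH 7 for 6 hr at 37 C; 30 uM ThT fluorescence read after 1 hr.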
# Tau fibril FP = qHTS for Inhibitors of Tau Fibril Formation, Fluorescence Polarization; Microtubule-associated protein tau (Homo sapiens), P10636; K18 P301L tau heparin fibrillization, Alexa594 FP, 6 h; Potency, µM (highest dose often 57.7 µM), without a hit: at the top dose activity, negative = inhibition, usual class: inhibitors; actives 0.39% (n = 280,000); further: nearly all actives have a fitted effect of over 55% in size
#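 Quantitative HTS format: compounds meet 15 uM recombinant K18 P301L tau and Alexa 594-tau tracer in 100 mM sodium acetate pH 7; 20 uM heparin triggers fibrillization at 37 C over 6 hr; FP gives the signal.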
# RGS12 GoLoco inh = qHTS Assay for Inhibitors of RGS12 GoLoco Motif Activity (Red Fluorophore) | Guanine nucleotide-binding protein G(i) subunit alpha-1 (Homo sapiens), P63096 | actives 0.44% (n = 230,000) | Gai1:RGS12 GoLoco peptide FP, rhodamine, 10 min | Potency, µM (doses to about 61.6 µM), for inactives: at the top dose activity, negative = inhibition, hits mostly inhibitors | AID 880, 2007; active means well fitted inhibition curve with a large enough effect, not every such curve was filed as active; inactive means no such curve, though single readings can be large or run the other way; further: nearly all actives have a fitted effect of over 30% in size
# Tau fluor counter = Counterscreen qHTS for Inhibitors of Tau Fibril Formation, Fluorescence Polarization | AID 1463, 2008 | tau K18 P301L Alexa594 fluorescence, heparin fibrillization | Potency, µM (top dose mostly 57.7 µM), inactives show at the highest dose activity change, negative = decrease | actives 0.93% (n = 280,000); further: nearly all actives have a fitted effect of over 55% in size
#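 Human tau K18 P301L (15 uM unlabeled, 0.24 uM Alexa 594-labeled) in 100 mM sodium acetate pH 7 with 20 uM heparin, 6 hr at 37 C. ThT 30 uM added, 1 hr ambient; Alexa 594 FP and total fluorescence read at 555/632 nm.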
# Active calls of the source: *; ? = inconclusive; . = no result given; [ ] = another dose, or the depositor's remark. Unless noted, the call rests on the fitted dose curve; in most records, active means well fitted curve in the direction sought with a large enough effect; inconclusive means small, poorly fitted or top-dose-only effect, or another doubt; inactive means no such curve, though single readings can be large; an effect the other way counts as inactive or inconclusive. Unless noted, on the % scale 0 is the no-effect control and ±100 the full control effect; potency means the concentration at half of the fitted maximal effect.
SMILES,KDM4E inh,Tau fibril ThT,Tau fibril FP,RGS12 GoLoco inh,Tau fluor counter
CCOC(=O)c1nn(-c2ccc(C)c(C)c2)cc1O,-8%,-16%,1%,12%,-20%
CSc1nnc(C)c(/C=C/Nc2ccc(C)cc2)n1,-3%,5µM*,2%,17%,-23%
Cc1ccc2c(c1)-c1nc(-c3ccc4c(c3)NC(=O)CO4)cc(-c3ccccc3)c1CO2,.,3%,?,.,-24%
Cc1ccccc1NC(=S)c1nc2ccccc2[nH]1,19µM*,?,14%,13%,-14%
CCCC(=O)C1=C(c2ccc(C)cc2)N(C(=O)CCC)n2cnnc2S1,.,16µM*,-14%,.,?
CCOc1ccc2nc(N3CCN(C(=O)c4ccco4)CC3)sc2c1,.,?,-1%,.,-17%
CC(C)CCNC(=O)C(=O)Nc1c2c(nn1-c1ccc(Cl)cc1)CSC2,.,0%,-7%,.,6%
CN(C)c1ccc(-c2nc(N3CCNCC3)c3ccccc3n2)cc1,?,14µM*,1%,-6%,?
COC(=O)COc1ccc(Oc2nc(NC(C)(C)C)nc(N(C)C)n2)nn1,.,-2%,-1%,.,0%
COc1ccc(-c2csc(NNC3=NCCCCC3)n2)cc1,-12%,25µM*,?,2%,-22%
Cc1ccc(CNC(=O)c2nc(-c3ccc(Cl)cc3)n3c2CCCCC3)cc1,.,-10%,9%,.,0%
C/C(=N\NC(=O)c1ccc(C)cc1C)c1ccc2c(c1)Nc1ccccc1S2,-1%,14µM*,?,5%,18µM*[quencher]
COc1cc2cc(CNc3ccc(C)cc3)c(=O)n(CC(=O)Nc3ccc(F)cc3F)c2cc1OC,.,0%,11%,.,-23%
CCOC(=O)c1cc(C)[nH]c(=S)c1C#N,18µM*,?,-2%,-29%,-7%
CCc1nn2c(=O)cc(COc3ccc(/C=C4\C(=N)N5N=C(C)SC5=NC4=O)cc3)nc2s1,?,13µM*,0%,9%,-17%
Cc1ccc(NC(=O)CN2C(=O)CSc3ccc(S(=O)(=O)N(C)C)cc32)c(C)c1,.,-13%,0%,.,-23%
COc1cccc(NS(=O)(=O)c2ccc3c(c2)C2C=CCC2C(c2ccc(C(=O)O)cc2)N3)c1 (centres undefined),?,14µM*,?,52%,13µM*[quencher]
O=C(N/N=C/C=C/c1ccco1)c1ccncc1,?,-21%,-7%,1%,-1%
COc1ccccc1NC(=O)Cn1c(=O)n(-c2cccc(C(C)=O)c2)c(=O)c2c3c(sc21)CN(C(C)=O)CC3,.,7%,-12%,.,-4%
COc1ccc(Cl)cc1NC(=O)Cc1ccc(NC(=O)N2CCCCc3ccccc32)cc1,.,9%,0%,.,-1%
O=C(C1CCN(S(=O)(=O)Cc2ccccc2)CC1)N1CCN(c2ccccc2)CC1,.,-11%,2%,.,-7%
COc1cc(CNc2ccc(N3CCCC3)cc2)cc(Cl)c1OC,14µM*,4µM*,?,10%,?
COC(=O)c1ccc(/C=C(\C#N)c2nc3ccccc3s2)cc1,-4%,7.9µM*,-4%,42%,?
CCOc1ccc(NC(=O)CC2C(=O)N(c3cccc(C)c3)C(=O)N2Cc2cccs2)cc1 (centres undefined),.,-9%,-4%,.,?
C#CCOc1c(Br)cc(C2C(C(=O)OC)=C(C)NC3=C2C(=O)c2ccccc23)cc1OCC (centres undefined),.,6.3µM*,?,.,3.5µM*[quencher]
SMILES,KDM4E inh,Tau fibril ThT,Tau fibril FP,RGS12 GoLoco inh,Tau fluor counter
Cc1ccc(N2C(=O)CS/C2=C(\C(Cl)=C(Cl)Cl)[N+](=O)[O-])cc1,1%,25µM*,?,241%,?
COc1ccc(CNC(=O)C(C#N)c2nc3ccccc3nc2N2CCCC2)cc1 (centres undefined),?,-2%,-13%,18%,-29%
C[n+]1cccc2cccc([O-])c21,16µM*,16µM*,?,-2%,-25%
CCC(=O)Oc1c(Sc2ccc(Cl)cc2)c(C)nn1-c1ccccc1,.,22µM*,?,.,-30%
Cc1ccc2nc(CSc3nc(C)ccc3C#N)[nH]c2c1,?,11µM*,2%,0%,?
Cc1ccc2nc(-c3c[nH]c4ccccc34)c(Nc3ccccc3)n2c1,.,-7%,2%,.,?
COc1cccc(Nc2ccc(Nc3cccc(OC)c3)nn2)c1,-17%,?,9%,8%,13µM*[quencher]
CSc1ccc(C2C(C#N)=C(N)N(c3ccccc3)C3=C2C(=O)CCC3)cc1 (centres undefined),?,?,-4%,15%,-21%
Cc1ccc(CSCc2ccc(C(=O)NCCc3ccc(Cl)cc3)o2)cc1,.,-16%,?,.,-9%
CCOc1ccccc1C(=O)Nc1ccc2nc3c(c(Nc4ccc(OC)c(OC)c4)c2c1)CCCC3,.,10µM*,5%,.,?
COc1cc2c(cc1OC)CN(C(=S)Nc1ccc(Cl)cc1)CC2,-2%,6%,2%,2%,0%
Nc1ccccc1SCC(=O)Nc1nccs1,-3%,-3%,3%,-30%,0%
CN1c2ccccc2C(C)(C)C12C=Nc1c(ccc3ccccc13)O2 (centres undefined),25µM*,32µM*,?,-9%,?
CC(=O)c1ccc(NC(=O)CCCN2C(=O)/C(=C/C(C)=C/c3ccccc3)SC2=S)cc1,1%,?,0%,48%,?
COc1ccc(OC)c(Nc2nc(-c3sc(NC(=O)c4ccccc4)nc3C)cs2)c1,-1%,?,3%,8%,?
COc1ccc(-c2[nH]c(-c3ccc(SC)cc3)nc2SCC(=O)Nc2nccs2)cc1,?,?,8%,-5%,7.1µM*[quencher]
C[C@@H](C(=O)Nc1ccc2ccccc2c1)[C@@H]1C[C@@]1(C)[C@@H](NS(=O)(=O)c1ccc2ccccc2c1)c1ccccc1,14µM*,-4%,?,10%,-23%
CC(C)(S)[C@@H](N)C(=O)O,2.2µM*,?,?,-27%,-17%
Cc1cc(C(=O)N2CCN(c3cccc(C)c3C)CC2)c2c(C)nn(-c3ccccc3)c2n1,.,-17%,-4%,.,-16%
CCOC(=O)c1nnn(-c2ccc(OC)cc2)c1N,5%,-5%,-2%,-5%,-2%
CCOC(=O)c1c(C)[nH]c(N=Nc2ccc(C)cc2)c1C,6%,7.9µM*,22%,14%,?
COc1cc(/C=N/Nc2nc3ccccc3o2)cc(OC)c1O,?,14µM*,8%,7%,?
O=c1c(=O)n(-c2ccc(F)c(F)c2)ccn1Cc1ccc(F)cc1Cl,.,-8%,?,.,-16%
O=C(Nc1ccc(N2CCCC2)c(Cl)c1)c1cccs1,1%,?,11%,50%,16µM*[quencher]
COc1ccc(C(=O)Nc2nc3c(s2)Cc2cc(OC)ccc2-3)cc1,-6%,2µM*,-7%,12%,4µM*[quencher]
CN1/C(=C\C=C(/C#N)C(=O)Nc2ccc(Cl)cc2)C(C)(C)c2ccccc21,-1%,?,-2%,10%,-6%
